Several values for one entry are separate records, joined by “and”; a condition that tells them apart may be missing. Identical values can stand only once. Activity calls are given as the source filed them. Rule as the data show it: active = remaining activity below about 50%; inactive = the rest.
Each compound was assayed against Phospholipase D2 (Homo sapiens) (UniProt O14939) (assay: cellular phospholipase D2 activity inhibition – cell-based, HEK293, single concentration (AID 602143;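 also: tested at 200 nM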)). Conditions: HEK293 cellular PLD2 activity, percent of control; hits give low values.
Chain of Phospholipase D2 (Homo sapiens) (O14939 whole entry, looked up): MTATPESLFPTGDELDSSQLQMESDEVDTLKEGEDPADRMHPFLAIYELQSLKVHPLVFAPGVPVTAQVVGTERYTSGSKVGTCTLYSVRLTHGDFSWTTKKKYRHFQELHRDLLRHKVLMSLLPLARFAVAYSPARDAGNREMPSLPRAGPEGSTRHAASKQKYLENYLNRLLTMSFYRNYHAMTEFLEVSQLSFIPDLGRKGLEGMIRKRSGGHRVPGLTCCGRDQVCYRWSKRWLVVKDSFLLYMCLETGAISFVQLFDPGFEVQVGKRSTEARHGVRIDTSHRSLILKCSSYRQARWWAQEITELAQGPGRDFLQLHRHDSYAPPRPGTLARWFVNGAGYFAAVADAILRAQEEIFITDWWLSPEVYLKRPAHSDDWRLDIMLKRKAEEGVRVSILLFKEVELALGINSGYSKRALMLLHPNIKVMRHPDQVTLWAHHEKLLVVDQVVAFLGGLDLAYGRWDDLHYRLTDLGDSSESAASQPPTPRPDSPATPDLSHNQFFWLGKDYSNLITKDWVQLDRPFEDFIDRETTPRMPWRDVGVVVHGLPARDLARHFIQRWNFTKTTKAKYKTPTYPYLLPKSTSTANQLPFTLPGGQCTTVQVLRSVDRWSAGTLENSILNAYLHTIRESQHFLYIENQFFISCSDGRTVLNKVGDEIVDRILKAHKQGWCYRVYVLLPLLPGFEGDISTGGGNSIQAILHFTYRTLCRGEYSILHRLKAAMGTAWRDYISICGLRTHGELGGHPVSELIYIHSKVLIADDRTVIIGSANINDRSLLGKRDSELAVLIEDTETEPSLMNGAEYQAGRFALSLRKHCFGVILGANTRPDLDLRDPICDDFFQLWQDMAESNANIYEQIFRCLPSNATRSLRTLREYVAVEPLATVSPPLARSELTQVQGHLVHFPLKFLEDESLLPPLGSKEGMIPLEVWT
Chain of Phospholipase D2 (Homo sapiens) (O14939 whole entry, looked up): as above

Structure (SMILES) | remaining activity
O=C(COCc1ccccc1)NCCN1CCC2(CC1)C(=O)NCN2c1cccc(F)c1 | 86.7% (inactive)
CCCCOc1ccc(C(=O)NCCN2CCC3(CC2)C(=O)NCN3c2cccc(F)c2)cc1 | 95.2% (inactive)
Cc1ccc(C(=O)NCCN2CCC3(CC2)C(=O)NCN3c2ccccc2)c(O)c1 | 85% (inactive)
O=C(CCN1CCC2(CC1)C(=O)NCN2c1ccccc1)Nc1ccc(Cl)cc1 | 183% (inactive)
CCOC(=O)CCN1CCC2(CC1)C(=O)NCN2c1ccccc1 | 91.6% (inactive)
O=C(c1ccc2ccccc2c1)N1CC(N2CCC3(CC2)C(=O)NCN3c2ccccc2)C1 | 72.6% (inactive)
O=C(NCCN1CCC2(CC1)C(=O)NCN2c1cccc(Cl)c1)c1cnc2ccccc2c1 | 45.2% (active)
O=C(NCCCCCCN1CCC2(CC1)C(=O)NCN2c1ccccc1)c1ccc2ccccc2c1 | 133% (inactive)
Cc1ccccc1C(=O)N(CCN1CCC2(CC1)C(=O)NCN2c1cccc(F)c1)C(=O)c1ccccc1C | 106% (inactive)
CC1(C)C(C(=O)NCCN2CCC3(CC2)C(=O)NCN3c2ccccc2)C1(C)C | 122% (inactive)
O=C(NCCN1CCC2(CC1)C(=O)NCN2c1cccc(Cl)c1)c1ccc2ccccc2c1 | 72% (inactive)
O=C(NCCCN1CCC2(CC1)C(=O)NCN2c1ccccc1)c1cnc2ccccc2c1 | 96.4% (inactive)
Cc1cccc(C(=O)NCCN2CCC3(CC2)C(=O)NCN3c2ccccc2)n1 | 89% (inactive)
O=C(NCCN1CCC2(CC1)C(=O)NCN2c1ccccc1)c1ccc2c(c1)C(=O)OC2=O | 93.5% (inactive)
O=C(NCCN1CCC2(CC1)C(=O)N(Cc1ccccc1)c1ccccc12)c1ccc2ccccc2c1 | 70.6% (inactive)
C[C@@H](CN1CCC2(CC1)C(=O)NCN2c1ccc(F)c(F)c1)NC(=O)c1ccc(F)cc1 | 23.6% (active)
C[C@@H](CN1CCC2(CC1)C(=O)NCN2c1ccc(F)c(F)c1)NC(=O)c1ccc2ccccc2c1 | 51.2% (inactive)
O=C(NCCN1CCC2(CC1)C(=O)NCN2c1cccc(Cl)c1)c1ccc(F)cc1 | 65.4% (inactive)

Structure (SMILES) | remaining activity
O=C(CCN1CCC2(CC1)C(=O)NCN2c1ccccc1)Nc1ccc(F)c(F)c1 | 147% (inactive)
O=C(N[C@@H](Cc1ccccc1)CN1CCC2(CC1)C(=O)NCN2c1ccccc1)c1ccc(F)c(F)c1 | 102% (inactive)
CCC(=O)N[C@@H](C)CN1CCC2(CC1)C(=O)NCN2c1ccccc1 | 95.3% (inactive)
COc1cc(C(=O)NCCN2CCC3(CC2)C(=O)NCN3c2ccccc2)ccc1N | 38.8% (active)
O=C(NCCN1CCC2(CC1)C(=O)NCN2c1ccc(Br)cc1)c1cnc2ccccc2c1 | 48.6% (active)
CCCCCC(=O)NCCN1CCC2(CC1)C(=O)NCN2c1cccc(F)c1 | 80.7% (inactive)
C[C@H](CN1CCC2(CC1)C(=O)NCN2c1ccccc1)NC(=O)c1cc2cc(F)ccc2[nH]1 | 0% (active)
O=C(NCCN1CCC2(CC1)C(=O)NCN2c1ccc(F)cc1)c1ccc2ccccc2c1 | 34.3% (active)
O=C(NCCN1CCC2(CC1)C(=O)NCN2c1ccccc1)c1ccc(F)cc1O | 82.6% (inactive)
O=C(NCCN1CCC2(CC1)C(=O)NCN2c1ccccc1)c1ncccc1F | 82.2% (inactive)
O=C(CN1CCC2(CC1)C(=O)NCN2c1ccccc1)c1ccccc1 | 106% (inactive)
C[C@H](N)CN1CCC2(CC1)C(=O)NCN2c1ccccc1 (tested in a mixture with another compound) | 74.1% (inactive)
O=C1c2ccccc2C(=O)N1CCN1CCC2(CC1)C(=O)NCN2c1ccccc1 | 86.5% (inactive)
O=C(c1cnc2ccccc2c1)N1CC(N2CCC(n3c(=O)[nH]c4ccccc43)CC2)C1 | 77.3% (inactive)
O=C(c1cnc2ccccc2c1)N1CC(N2CCC(n3c(=O)[nH]c4cc(Br)ccc43)CC2)C1 | 99.7% (inactive)
O=C(NCCN1CCC2(CC1)C(=O)NCN2c1ccc(F)cc1)c1cc2ccccc2[nH]1 | 8.73% (active)
O=C(c1ccc(F)c(F)c1)N1CCCC1CN1CCC(n2c(=O)[nH]c3ccccc32)CC1 (stereo not given) | 124% (inactive) and 114% (inactive)

— PubChem BioAssay AID602143 (Vanderbilt Specialized Chemistry Center, 2011)
